The source of these data is PubChem BioAssay.

Activity calls are given as the source filed them.

Test [1] concerns Plasmodium falciparum Sir2 (PF13_0152, Sir2A). As to the kind of experiment: pfSir2 binders on small-molecule microarrays, primary screen, biochemical, small-molecule microarray, 635 nm fluorescence (AID 1098).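 Note: score merges spot fluorescence intensity with its signal-to-noise ratio.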 The note with it: small-molecule microarray binding, fluorescence 635 nm; higher = more signal.
Test [2] can be described thus: small-molecule microarray binders of probe aDKK1, primary screen, biochemical, biotinylated probe, 635/667 nm fluorescence (AID 1099).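 Note: score merges 667nm spot fluorescence with signal to noise across triplicate slides; reference of the scale not given here.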 As to conditions: higher = more signal.
A short description of test [3]: small-molecule microarray binders of probe aCHRDL2, primary screen, biochemical, biotinylated probe, 635/667 nm fluorescence (AID 1100). As to conditions: higher = more signal.
The nature of test [4]: splicing luciferase reporter signal modulators, primary screen, spliceosome inhibition project, cell-based, HEK293, splice +/- reporter (AID 1101).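 Note: HEK293 cells carrying a splicing-competent luciferase reporter gene; test concentration not given here.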 The note with it: luminescence, 24 h, higher = more signal, called active from +8 up or from −8 down.
For test [5], the target named is Fibroblast growth factor 10 (Homo sapiens) (UniProt O15520). As to the kind of experiment: FGF10 binders on small-molecule microarrays, primary screen, biochemical, small-molecule microarray, 635 nm fluorescence (AID 1102). The note with it: FGF10 binding, fluorescence 635 nm, higher = more signal.
Fibroblast growth factor 10 (Homo sapiens), sequence (O15520 whole entry, looked up): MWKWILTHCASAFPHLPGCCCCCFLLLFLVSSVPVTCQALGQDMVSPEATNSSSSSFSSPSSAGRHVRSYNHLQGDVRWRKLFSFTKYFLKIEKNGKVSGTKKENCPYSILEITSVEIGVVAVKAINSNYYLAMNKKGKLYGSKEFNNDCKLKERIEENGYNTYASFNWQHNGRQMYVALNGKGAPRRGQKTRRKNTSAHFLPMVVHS
Test [6] relates to glycogen synthase kinase-3 (GSK3A per assay name; protocol says GSK3B). As to the kind of experiment: GSK3 binders on small-molecule microarrays, primary screen, biochemical, small-molecule microarray, 635 nm fluorescence, GSK3A (AID 1103). Note: the record names both GSK3A and GSK3B. As to conditions: small-molecule microarray binding, fluorescence 635 nm; higher = more signal.
For test [7], the target named is Epidermal growth factor receptor (Homo sapiens) (UniProt P00533). As to the kind of experiment: EGFR binders on small-molecule microarrays, primary screen, biochemical, small-molecule microarray, 635 nm fluorescence (AID 1104).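 Note: score merges 667 nm emission intensity with spot signal to noise over triplicate slides.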 The note with it: EGFR binding, higher = more signal.
Epidermal growth factor receptor (Homo sapiens), sequence (P00533 whole entry, looked up): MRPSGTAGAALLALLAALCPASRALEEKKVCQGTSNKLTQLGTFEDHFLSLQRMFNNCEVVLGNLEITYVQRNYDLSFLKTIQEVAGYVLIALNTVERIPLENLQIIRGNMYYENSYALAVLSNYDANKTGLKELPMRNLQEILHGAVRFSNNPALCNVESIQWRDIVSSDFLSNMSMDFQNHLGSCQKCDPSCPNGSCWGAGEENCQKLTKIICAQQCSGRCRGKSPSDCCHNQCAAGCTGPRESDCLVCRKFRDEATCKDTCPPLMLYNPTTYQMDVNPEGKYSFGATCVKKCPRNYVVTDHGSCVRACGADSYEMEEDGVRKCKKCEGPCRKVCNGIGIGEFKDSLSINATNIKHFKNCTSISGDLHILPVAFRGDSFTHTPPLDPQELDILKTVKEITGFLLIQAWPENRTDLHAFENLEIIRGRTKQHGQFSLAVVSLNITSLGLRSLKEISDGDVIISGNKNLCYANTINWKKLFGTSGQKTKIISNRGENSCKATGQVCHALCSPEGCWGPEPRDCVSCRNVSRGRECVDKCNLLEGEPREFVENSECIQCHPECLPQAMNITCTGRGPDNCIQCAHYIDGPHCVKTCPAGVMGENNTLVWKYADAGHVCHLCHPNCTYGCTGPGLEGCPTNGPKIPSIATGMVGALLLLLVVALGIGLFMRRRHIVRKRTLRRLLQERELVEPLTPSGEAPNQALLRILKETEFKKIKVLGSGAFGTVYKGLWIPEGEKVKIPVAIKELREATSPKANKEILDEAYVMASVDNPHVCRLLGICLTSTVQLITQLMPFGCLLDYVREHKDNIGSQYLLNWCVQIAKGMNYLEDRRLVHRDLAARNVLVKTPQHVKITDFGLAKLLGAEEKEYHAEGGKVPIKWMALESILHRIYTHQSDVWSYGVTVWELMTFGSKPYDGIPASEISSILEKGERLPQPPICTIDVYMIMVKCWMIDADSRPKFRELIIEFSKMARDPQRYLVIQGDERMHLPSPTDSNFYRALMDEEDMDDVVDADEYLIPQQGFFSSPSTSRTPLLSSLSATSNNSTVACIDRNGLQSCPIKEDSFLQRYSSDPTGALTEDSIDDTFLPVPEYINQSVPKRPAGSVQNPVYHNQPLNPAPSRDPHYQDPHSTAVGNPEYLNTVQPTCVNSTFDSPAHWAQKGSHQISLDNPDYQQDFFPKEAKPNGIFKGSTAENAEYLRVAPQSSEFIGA
In test [8] the target is Follistatin-related protein 3 (Homo sapiens) (UniProt O95633). As to the kind of experiment: FSTL3 binders on small-molecule microarrays, primary screen, biochemical, small-molecule microarray, 635 nm fluorescence (AID 1105).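 Note: score merges emission near 667 nm and signal to noise per printed spot across three slides.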 As to conditions: FSTL3 binding, higher = more signal.
Follistatin-related protein 3 (Homo sapiens), sequence (O95633 whole entry, looked up): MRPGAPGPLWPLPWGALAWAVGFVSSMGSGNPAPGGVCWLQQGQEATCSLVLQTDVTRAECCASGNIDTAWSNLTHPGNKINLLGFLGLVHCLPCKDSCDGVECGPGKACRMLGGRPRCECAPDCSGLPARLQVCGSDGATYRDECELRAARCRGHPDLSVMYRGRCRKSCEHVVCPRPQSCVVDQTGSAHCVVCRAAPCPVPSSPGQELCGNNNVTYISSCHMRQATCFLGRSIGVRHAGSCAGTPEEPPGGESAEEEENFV
Test [9] deals with Dickkopf-related protein 1 (Homo sapiens) (UniProt O94907). As to the kind of experiment: DKK1 binders on small-molecule microarrays, primary screen, biochemical, small-molecule microarray, 635 nm fluorescence scan (AID 1106).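 Note: score merges emission near 667 nm with signal to noise over three replicate slides.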 The note with it: DKK1 binding, higher = more signal.
Dickkopf-related protein 1 (Homo sapiens), sequence (O94907 whole entry, looked up): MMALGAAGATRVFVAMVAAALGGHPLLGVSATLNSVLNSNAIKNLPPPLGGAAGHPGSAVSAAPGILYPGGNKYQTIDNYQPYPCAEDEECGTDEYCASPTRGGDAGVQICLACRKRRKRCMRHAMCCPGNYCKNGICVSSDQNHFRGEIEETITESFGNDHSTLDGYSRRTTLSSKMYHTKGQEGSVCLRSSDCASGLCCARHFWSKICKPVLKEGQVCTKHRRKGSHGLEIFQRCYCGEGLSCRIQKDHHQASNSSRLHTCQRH
Test [10] has as its system Inhibin beta A chain (activin A). As to the kind of experiment: INHBA (activin A) binders on microarrays, primary screen, biochemical, small-molecule microarray, 635 nm fluorescence scan (AID 1107).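 Note: mouse activin A protein probed at 4.33 µg/mL on printed slides; score merges bound-protein fluorescence near 667 nm with spot signal-to-noise.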 The note with it: small-molecule microarray binding, higher = more signal.

For the compound `COCCOC(=O)N1C(=O)[C@@]2(c3cc(C#Cc4ccc(OC)cc4)ccc31)[C@H](C(N)=O)[C@H]1C(=O)O[C@H](c3ccccc3)[C@H](c3ccccc3)N1[C@@H]2c1ccc(OCCO)cc1`, the composite z-score in test [1] was 1.43; in test [2], -0.178; in test [3], -0.13; in test [5] it was 1.42; in [6], 1.33; in [7] it was 0.769. Also, the composite z-score turned out to be 1.34 in test [8], 0.631 in test [9] and 0.343 in test [10]. Also, the z-score in [4] was -0.853 (inactive).

As to `C[N+](C)(C)CCCCCCNC(=O)[C@@H]1C[C@@H]2C(=O)NCC(=O)N2[C@@H]1c1cccc(OCCO)c1`, the composite z-score in test [1] is 1.23; in test [2], -0.253; in [3], -0.127; in [5], 0.781; in [6], 0.496; in [7], 0.144. Also, the composite z-score in [8] amounted to 1.44; in test [9], 1.24; in [10] it was 0.728. Also, the z-score in test [4] was -2.5 (inactive).

Take `CCOC(=O)C[C@H]1[C@H](OC(=O)c2ccccc2-c2ccccc2)[C@@H](NC(=O)c2ccccc2)c2cc(OCCCO)ccc2N1C(=O)Cc1ccc(OC)cc1`: the composite z-score in test [1] is 0.0521; in test [2], -0.0327; in test [3] it was 0.0247; in [5], 0.0268; in test [6], -0.519; in test [7] it was -0.104. The composite z-score in test [8] was -0.183; in test [9], -0.0633; in test [10], 0.264. The z-score in test [4] is -0.269 (inactive).

Take `COc1ccccc1CN1C(=O)c2ccccc2[C@@H](C(=O)NCC(C)C)[C@@H]1c1ccc(CO)cc1`: the composite z-score was 1.05 in test [1]; 0.543 in test [2]; 0.705 in test [3]; 0.773 in test [5]; -0.0674 in test [6]; -0.318 in test [7]. Moreover, the composite z-score in [8] was found to be 0.0144; in [9] it was 0.213; in test [10] it was 0.002. Besides, the z-score in [4] is -0.8 (inactive).

For `COc1ccc([Si](C)(C)[C@@H]2[C@@H](CC(=O)N3Cc4ccccc4C[C@H]3CO)O[C@]3(C(=O)N(Cc4cccc(N5CCCCC5=O)c4)c4ccccc43)[C@H]2C)cc1`, the composite z-score is 0.856 in test [1]; -0.154 in [2]; -0.222 in test [3]; 0.689 in test [5]; 1.2 in [6]; 0.968 in test [7]. Moreover, the composite z-score in test [8] was determined as 1.33; in test [9], 1.17; in [10] it was 0.435. Also, the z-score in [4] is -1.46 (inactive).

`CN1C(=O)C2C=CC(C(O)c3ccc(F)cc3)N(N3CCCCC3)C2C1=O` (stereo not given): the composite z-score in test [1] was 1.56; in test [2] it was 1.3; in test [3] it was 1.33; in test [5], 0.252; in test [6], 0.432; in [7] it was -0.406. Besides, the composite z-score in test [8] was -0.0733; in [9], -1.3; in test [10], 1.23. Further, the z-score in [4] is 0.981 (inactive).

As to `CO[C@H]1O[C@H](CO)[C@@H](OC(=O)c2ccc(Br)cc2)[C@@H]2OC(=O)[C@H](Cc3cccc(Br)c3)C/C=C/C[C@@H](Cc3cccc(Br)c3)C(=O)O[C@@H]12`, the composite z-score in test [1] stood at 0.418; in test [2] it was 0.649; in test [3], 0.78; in test [5], 1.04; in test [6] it was 0.559; in test [7], 0.194. For the same compound, the results for the composite z-score in test [8], in test [9] and in [10] were 0.914, 0.189 and 0.602, respectively. In addition, the z-score in test [4] is 0.0118 (inactive).

Take `C=CCOC(=O)[C@@H]1[C@H]2C(=O)O[C@H](c3ccccc3)[C@H](c3ccccc3)N2[C@H](c2ccc(OCCOC(=O)[C@H]3C[C@H]4C(=O)N[C@@H](Cc5ccccc5)C(=O)N4[C@H]3c3cccc(OCCO)c3)cc2)[C@@]12C(=O)Nc1ccc(I)cc12`: the composite z-score in test [1] is 0.921; in test [2], 0.141; in [3], -0.0432; in test [5] it was 1.24; in [6], 1.32; in [7], 1.01. The composite z-score in test [8] was 1.14; in test [9] it was 1.13; in [10], 0.967. The z-score in [4] is -0.316 (inactive).

With `O=C(O)[C@]1(CCS(=O)(=O)c2ccccc2)N=C(c2ccc(OCCCO)cc2)O[C@@H]1c1ccccc1`, the composite z-score in test [1] was 0.74; in [2], 1.21; in [3], 1.04; in [5] it was 0.216; in [6], 0.439; in test [7], -0.422. For the same compound, the composite z-score was -0.564 in test [8], -0.402 in test [9] and 0.849 in test [10]. Besides, in test [4], the z-score was 0.149 (inactive).

For `C=CCC(OC(C)=O)[C@@H]1[C@@H](N(Cc2cccc3ccccc23)C(=O)Cc2ccc(F)cc2)c2cc(OCCCO)ccc2N1C(=O)Cc1ccc(OC)cc1` (stereo not given in full), the composite z-score in [1] was -0.44; in [2], -0.0312; in test [3], 0.0398; in [5] it was 0.398; in test [6], -0.0555; in test [7], -0.0723. For the same compound, the composite z-score in [8] worked out at 0.665; in test [9] it was 0.104; in test [10], 1.25. Further, in [4], the z-score was -1.07 (inactive).

For `O=C1N(CCS(=O)(=O)c2ccccc2)Cc2ccccc2C[C@@]12COC(c1ccc(OCCCO)cc1)=N2`, the composite z-score in test [1] was determined as 1.69; in test [2] it was 1.15; in test [3] it was 1.26; in [5] it was 1.07; in [6] it was 1.29; in [7], 0.847. The figures for the composite z-score in [8], in test [9] and in test [10] were 1.3, 0.628 and 1.32, respectively. In addition, the z-score in [4] is 0.67 (inactive).

Regarding `CCCN1C(=O)[C@@H]2Cc3c([nH]c4ccccc34)[C@@H](c3cccc(O)c3)N2C1=O`, the composite z-score is 0.292 in [1]; -0.0726 in test [2]; -0.0794 in [3]; 0.415 in [5]; 0.718 in test [6]; 0.578 in test [7]. Besides, the composite z-score in test [8] was 0.493; in [9] it was 1.14; in test [10], 0.275. For the same compound, in test [4], the z-score was 1.08 (inactive).

With `O=C1c2ccccc2[C@](Cc2ccccc2I)(C(=O)NCC(F)(F)F)[C@H](c2ccc(CO)cc2)N1Cc1ccccc1`, the composite z-score is 1.14 in test [1]; 0.0143 in test [2]; 0.296 in [3]; 0.269 in test [5]; 0.848 in test [6]; -0.0654 in [7]. The composite z-score in test [8] is 0.871; in [9] it was -0.316; in test [10] it was 0.545. Also, the z-score in test [4] was -0.507 (inactive).

Take `O=C1OCCC=C[C@H]2OC34C=CCN(Cn5nnc6ccccc65)C(=O)[C@H]3N(CCCCCO)C(=O)[C@@H]4C12` (stereo not given in full): the composite z-score in test [1] was 1.18; in test [2], -0.181; in test [3], 0.311; in test [5] it was -0.691; in [6], -0.368; in test [7] it was -0.97. In addition, the values for the composite z-score in test [8], in test [9] and in [10] were -1.09, -0.925 and 0.0469, respectively. Further, the z-score in test [4] is 0.227 (inactive).

Regarding `COC(=O)C(CC#Cc1ccc2c(c1)[C@]1(C(=O)N2)[C@H](c2ccccc2OCCO)N2[C@H](c3ccccc3)[C@H](c3ccccc3)OC(=O)[C@H]2[C@@H]1C(=O)Nc1nc2ccccc2s1)C(=O)OC`, the composite z-score in test [1] is 1.21; in [2] it was -0.0226; in test [3], -0.0159; in test [5] it was 1.3; in test [6], 1.21; in [7], 0.312. Also, the composite z-score was 0.806 in test [8], 0.171 in test [9] and 0.245 in [10]. In addition, the z-score in test [4] is -0.333 (inactive).
